# Wnt act: Wnt/beta-catenin pathway activators, primary screen, cell-based, plate reader, single point; 300,000 compounds, 1.2% hits; Wnt/beta-catenin reporter cell assay, activator; activation, % at 9.35 µM; AID 743398, 2014; in the data active = activation above about 30%, passing the limit was not always enough;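 also: 0% = neutral control wells and 100% = positive control wells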
# esBAF inh: Bmi1 luciferase reporter increase in mESCs, primary screen, esBAF inhibitor project, mouse ES cells, Bmi1 luciferase knock-in, single point; 350,000 compounds, 2% hits; 24 h; 100% = twice the neutral-well signal; reporter increase, % at 12.5 µM; in the data active = activation above about 40%;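 also: 0% = median of the plate's neutral control wells and 100% = double that signal; a rise in the Bmi1 reporter signal indicates esBAF inhibition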
# MITF TRPM1 inh: inhibitors of MITF-dependent TRPM1 promoter reporter, primary screen, cell-based, SK-MEL-5, single point, luciferase; inhibition, % at 12.5 µM; AID 488899, 2010; 330,000 compounds, 0.83% hits; SK-MEL-5 TRPM1 promoter luciferase, 24 h;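 active = mean inhibition across replicates of 60% or more, whatever share of single replicates reaches that level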
# MITF TRPM1 HTS: activators of MITF-driven TRPM1 promoter reporter, primary screen, cell-based, SK-MEL-5, luciferase, single point; SK-MEL-5 TRPM1-promoter luciferase, 24 h; % of positive control, neutral wells = 0; activation, % at 12.5 µM; 300,000 compounds, 0.75% hits;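 active = mean activation of at least 80% with every replicate also reaching 80%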;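 also: 0% = neutral control wells and 100% = parthenolide positive control wells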
# EWS-Fli block: EWS/Fli-driven NR0B1 reporter inhibitors, primary screen, A673 cells, NR0B1 luciferase, luminescence, MLPCN library | viability-normalised | inhibition, % at 12.6 µM | 350,000 compounds, 0.67% hits | AID 651661, 2012;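 active = mean inhibition of at least 50% after viability correction, with every replicate also passing that limit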;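 also: firefly luciferase signal divided by Alamar Blue viability fluorescence both relative to DMSO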
# PAX8 reporter: inhibitors of PAX8-driven TPO luciferase reporter, primary screen, RMG-I cells, single concentration | 360,000 compounds, 1.2% hits | SteadyGlo, 24 h | AID 652154, 2013 | inhibition, % at 12.6 µM;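 active = mean replicate inhibition at least 60% with every replicate also reaching 60%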;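 also: luciferase light reporting Pax8 driven TPO promoter activity; plate controls were median of neutral control wells for no effect and mitoxantrone controls for full effect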
# * = called active by the depositor; ? = inconclusive; / = no result shown. Rows were chosen to be rich in hits. Some 4% of all compounds tested hit in one or more screens of this group.
SMILES,Wnt act,esBAF inh,MITF TRPM1 inh,MITF TRPM1 HTS,EWS-Fli block,PAX8 reporter
O=C(C[C@@H]1CC[C@H](NS(=O)(=O)c2ccc(F)cc2)[C@H](CO)O1)NCc1ccncn1,/,-4,/,/,-2,-24
COc1ccc2c(c1)Sc1ccccc1N2,4,/,-8,10,-18,-6
COc1ccc2c(c1)CC/C(=C/c1cc(OC)c(OC)c(OC)c1)C2=O,-4,-4,-3,7,1,0
CNC[C@@H]1Oc2ncc(Br)cc2C(=O)N([C@H](C)CO)C[C@H]1C,/,4,/,/,-5,6
CCCNC(=O)Nc1ccc2c(c1)OC[C@H](C)N(C(=O)CC)C[C@H](C)[C@@H](OC)CN(C)C2=O,/,/,/,/,1,/
Cc1ccccc1-n1ncc2c([N+](=O)[O-])cc([N+](=O)[O-])cc21,/,-2,67*,-65,/,/
COc1ccc(C(O)c2nc(-c3cnc4ccccc4c3)cs2)cc1 (stereo not drawn),2,49*,/,/,-34,-122
COc1ccc(C(CC(=O)c2ccc(C)cc2)Nc2ccc([N+](=O)[O-])cc2)cc1 (stereo not drawn),8,/,-15,12,-84,30
Cc1ccc(NC(=O)C(=O)c2ccc(C)cc2)cc1,?,76*,-69,65,-6,-226
COc1ccc(NC(=O)N(C)C[C@H]2OCCCC[C@H](C)Oc3ccc(NS(=O)(=O)c4cccs4)cc3C(=O)N([C@@H](C)CO)C[C@H]2C)cc1,/,-3,/,/,-2,/
CC(C)NC(=O)Nc1cccc2c1O[C@H](CN(C)Cc1ccncc1)[C@H](C)CN([C@H](C)CO)C2=O,/,-4,/,/,-12,4
CCOc1ccc(NC(=S)NC(=O)c2ccco2)cc1,12,?,-82,89*,-82,-181
C[C@H]1CN([C@@H](C)CO)C(=O)c2cc(C3=CCCCC3)cnc2O[C@H]1CN(C)C(=O)c1cccnc1,/,-5,/,/,-1,/
Cc1noc(C)c1NC(=O)N(C)C[C@@H]1OCc2cnnn2CCCC(=O)N([C@H](C)CO)C[C@H]1C,/,-4,/,/,-4,-1
O=C(C[C@@H]1CC[C@@H](NC(=O)c2cccc(F)c2)[C@@H](CO)O1)NCc1ccccc1,/,-2,/,/,1,-9
O=C(Nc1ccc(OC(F)(F)F)cc1)c1[nH]ncc1[N+](=O)[O-],3,/,70*,-69,-39,-34
COc1ccc(C(=O)COC(=O)c2cccs2)cc1,54*,68*,-70,63,-38,-218
O=C1c2ccccc2C(=O)c2c(/C=C/N3CCCCC3)ccnc21,-9,/,95*,-95,-1,53
CCOC(=O)CNC(=O)c1sc(NC(=O)c2cccc(F)c2)nc1C,/,54*,-18,20,/,/
COC(=O)c1ccc(CSc2n[nH]c(C)n2)o1,-1,/,10,-5,1,78*
Cc1ccc(-c2ccc3c(c2)O[C@@H](CN(C)Cc2cncnc2)[C@@H](C)CN([C@@H](C)CO)S3(=O)=O)cc1,/,5,/,/,29,14
FC(F)(F)c1ccc(-c2nc3ccccc3s2)cc1,0,16,/,/,-66,-50
COc1ccc(NC(=O)Nc2ccc3c(c2)CCC3)cc1,13,52*,-104,105*,-85,-145
Cc1ccc(NC(=O)C2=COCCO2)cc1S(=O)(=O)N1CCOCC1,-3,0,4,-5,-7,-14
CCCOc1ccc2cc(-c3ccccn3)c(=O)oc2c1,-13,-75,51,-49,77*,74*
O=S(=O)(Nc1cccc2ccccc12)c1ccccc1,6,/,15,-13,-52,26
COc1ccc2c3c([nH]c2c1)[C@@H](CO)N(C(=O)c1ccc(F)cc1)CC31CCN(C(=O)CC2CC2)CC1,/,/,/,/,4,/
COC(=O)c1cc(NC(=O)c2ccccc2)c(=O)oc1C,-2,/,-5,2,-13,-29

# Assay outcomes from PubChem.
